According to PubChem BioAssay (NCI):
The panel holds about 83,000 compounds, 20% with a hit somewhere; the sample as a whole holds those more often.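 Compound tested at a single concentration for 48 hours in 96-well plates; a percent growth value below 10 was scored as active.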 A number with no mark means an inactive call. Activity calls are given as the source filed them.

Key:
Assay in all cases: NCI-60 one-dose screen, 48 h (100 = growth as untreated, 0 = no growth, -100 = all killed)
Conditions in all cases: 10 µM unless noted
[1] = system: HCT-15 colon
[2] = system: HT29 colon
[3] = system: SNB-75 CNS
[4] = system: SNB-19 CNS
[5] = system: U251 CNS
[6] = system: PC-3 prostate
[7] = system: SK-MEL-5 melanoma
[8] = system: LOX IMVI melanoma
[9] = system: SK-MEL-28 melanoma
[10] = system: SK-MEL-2 melanoma
[11] = system: EKVX NSCLC
[12] = system: SN12C renal
[13] = system: UO-31 renal
[14] = system: TK-10 renal
[15] = system: ACHN renal
[16] = system: CAKI-1 renal
[17] = system: A498 renal
[18] = system: CCRF-CEM leukemia
[19] = system: MOLT-4 leukemia
[20] = system: UACC-62 melanoma

Compound	growth [1]	growth [2]	growth [3]	growth [4] [%]	growth [5]	growth [6]	growth [7]	growth [8]	growth [9]	growth [10]	growth [11]	growth [12]	growth [13]	growth [14]	growth [15]	growth [16]	growth [17]	growth [18]	growth [19]	growth [20] [%]
Ic1ccc(Nc2nc3nonc3nc2Nc2ccc(I)cc2)cc1	-11.5% (active)	0.391% (active)	24.7%	22.4	6.94% (active)	4.36% (active)	-81.2% (active)	-3.56% (active)	12.2%	-55.2% (active)	4.77% (active)	7.43% (active)	-0.338% (active)	2.2% (active)	4.88% (active)	7.67% (active)	-22% (active)	-1.76% (active)	-29% (active)	–
Cc1nc(N/N=C/c2cn(-c3ccccc3)nc2-c2cc3ccccc3oc2=O)sc1N=Nc1ccccc1	56.1%	85.2%	50.4%	91.9	93.1%	85.8%	93.3%	89.5%	87.6%	93.7%	102%	97.6%	70.7%	106%	98%	69.7%	77%	94.3%	85.1%	–
Cc1cc(O)cc(-c2nn(C)cc2-c2cc(N3CCOCC3)nc(-c3cccnc3)n2)c1	22.7%	17.4%	1.48% (active)	33.8	21.5%	22.7%	1.65% (active)	25.6%	46.8%	51.5%	52.3%	32.3%	30.5%	51.6%	37.9%	43.9%	-36.3% (active)	24.3%	26.8%	–
O=C(/C=C/C12c3ccccc3C(c3ccccc31)C1C(=O)NC(=O)C12)c1ccc(I)cc1 (stereo unspecified)	39.7%	29.6%	63.6%	63.4	34.5%	34.5%	69.5%	37.8%	64%	56.7%	66.1%	50.9%	46.2%	66.7%	67.6%	60.4%	56.1%	1.53% (active)	6.91% (active)	–
O=C(Nc1cc(Cl)ccc1O)c1ccccc1Nc1ccnc(C(F)(F)F)c1	14.1%	38.2%	55.6%	16.2	10.8%	7.3% (active)	-43.8% (active)	18.8%	75%	31.8%	75.8%	3.5% (active)	1.11% (active)	74.5%	7.95% (active)	72.1%	53.7%	-2.43% (active)	-25% (active)	–
COC(=O)/C=C1/SC(=Nc2ccc(F)cc2)N(CCc2c[nH]c3ccc(O)cc23)C1=O	23.6%	36.7%	43.2%	46.6	25.6%	33.3%	44.9%	-10.7% (active)	51.8%	-0.819% (active)	55.9%	–	46.4%	84%	–	52.1%	49.8%	3.69% (active)	0.14% (active)	23.5
CCOC(=O)C/C(=N\Nc1cc(=O)[nH]c2ccc(OC)cc12)C(=O)OCC	99.7%	110%	94.6%	100	106%	89%	99.7%	96.6%	99.6%	117%	100%	99.5%	78.1%	114%	98.8%	91.9%	106%	-47.5% (active)	26.1%	–
CNC(=O)Nc1ccc(-c2ccc3ncnc(Nc4cccc(Cl)c4)c3c2)cc1	45.9%	29%	54.6%	69.6	54.9%	45.1%	56.1%	60.8%	58.9%	65.9%	2% (active)	–	46.5%	–	34.2%	32.1%	-8.06% (active)	44.5%	36.7%	64.7
Cc1cccc(NC(=O)Cn2cc(CN3CCN(c4ccnc5cc(Cl)ccc45)CC3)nn2)c1	88.8%	98.5%	75%	89.6	93%	63.3%	68.8%	81.6%	102%	108%	87.7%	–	65.7%	102%	82.9%	72.7%	84.3%	-32.9% (active)	5.76% (active)	73
Cc1ccc(Cc2cnc(NC(=O)/C=C/c3ccc(C)o3)s2)cc1	19.9%	11.4%	26.7%	56.4	41.9%	33.3%	23.8%	49.5%	65.5%	53.8%	49.7%	51.7%	48.5%	68%	40.4%	36%	25.1%	27.8%	37.6%	–
CCn1cc(Cc2cc(C(=O)Nc3cc4cc(OC)c(OC)cc4c(C)n3)ccc2Cl)cn1	19.3%	2.56% (active)	36%	44.7	48.3%	29.2%	13.3%	5.28% (active)	35%	42%	47.2%	–	35%	73.7%	15.7%	47.8%	44.4%	22.4%	42.6%	43.8
O=C(/C=C/c1cn(-c2ccccc2)nc1-c1ccccc1)CCC(=O)NO	110%	104%	95.6%	112	106%	108%	105%	99.4%	130%	99%	111%	–	87.7%	104%	106%	94.5%	105%	93.2%	79.9%	103
c1ccc(Cn2cc3c(c2-c2ccccc2)CCc2cnoc2-3)cc1	48.6%	30.1%	4.38% (active)	70.6	55.5%	82.5%	78.8%	66.1%	59.5%	93.4%	80.1%	–	80.1%	101%	101%	84.1%	54%	48.3%	58.5%	43.1
CC(=O)O[C@H]1CC[C@]2(C)[C@H]3CC=C4[C@@H]5CC(C)(C)CC[C@]5(C(=O)N5CCN(CCC#N)CC5)CC[C@@]4(C)[C@]3(C)CC[C@H]2C1(C)C	20.3%	12.4%	53.8%	63.2	12.4%	19.5%	7.89% (active)	20%	52.2%	68.7%	65.8%	–	30.2%	–	28.2%	35.1%	5.98% (active)	27.5%	19.7%	38
COC1C(O)CC(OC2CC(OC3CC(O[C@@H]4C(=O)c5c(cc6cc(OC7CC(OC8CC(O)C(O)C(C)O8)C(O)C(C)O7)c(C)c(O)c6c5O)CC4[C@H](OC)C(=O)O)OC(C)C3O)OC(C)C2O)OC1C (stereo partly specified)	48.6%	20.3%	-22.7% (active)	21.4	0.444% (active)	21.8%	-45.9% (active)	-12.7% (active)	3.33% (active)	-34.2% (active)	40.4%	20.7%	1.52% (active)	34.1%	2.86% (active)	18.1%	-15.2% (active)	46.1%	27.2%	–
Brc1ccc(Nc2nc(Nc3cnc4ccccc4c3)c3[nH]cnc3n2)cc1	83%	70.7%	77.5%	93.6	89.4%	27.6%	72.6%	63.7%	94.2%	78.2%	40.3%	–	70.3%	113%	77.5%	82.9%	79.6%	60.6%	78.3%	66.8
